What all share (assay): NCI-60 one-dose screen, 48 h (100 = growth as untreated, 0 = no growth, -100 = all killed)
In one assay the test system is SR leukemia. To be noted: 10 µM unless noted.
The subject of the next assay is RPMI-8226 leukemia. To be noted: 10 µM.
The test system of the next assay is OVCAR-8 ovarian. To be noted: 10 µM.
The subject of another assay is OVCAR-5 ovarian. As to conditions: 10 µM.
In another assay the test system is OVCAR-4 ovarian. To be noted: 10 µM.
In the next assay the test system is SK-OV-3 ovarian. To be noted: 10 µM.
Another assay concerns IGROV1 ovarian. As to conditions: 10 µM.
The test system of a further assay is NCI/ADR-RES ovarian. As to conditions: 10 µM.
Another assay relates to OVCAR-3 ovarian. To be noted: 10 µM.
The next assay has as its system HS 578T breast. To be noted: 10 µM.

“And” between values parts separate entries of the source, which are not always exact repeats. Equal entries are not always repeated. Compounds without any hit were thinned out: in the full panel of roughly 83,000, 20% have a hit.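 A percent growth of 40 corresponds to 60% growth inhibition; 0 means no net growth; -100 means all cells died. Active threshold: below 10.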 The source made the active and inactive calls.

The record followed here is PubChem BioAssay (NCI).

With `O=C(/C=C/c1ccccn1)c1ccccc1`, the growth in the assay on SR leukemia was -15.7% (active); in the assay with RPMI-8226 leukemia it was 25.4% (inactive); in the assay on OVCAR-8 ovarian it was 28.9% (inactive); in the assay on OVCAR-5 ovarian, 81% (inactive); in the assay on OVCAR-4 ovarian, 47.2% (inactive); in the assay on SK-OV-3 ovarian, 108% (inactive). The figures for the growth with IGROV1 ovarian and in the assay on NCI/ADR-RES ovarian were 46.1% (inactive) and 35% (inactive), respectively.
Consider `COc1c(O)cc2oc3cc(O)c(CC=C(C)C)c(O)c3c(=O)c2c1CC=C(C)C`, for which the growth in the assay with SR leukemia was 7.13% (active); in the assay on RPMI-8226 leukemia, 49.9% (inactive); with OVCAR-8 ovarian, 54.7% (inactive); in the assay with OVCAR-4 ovarian, 82.2% (inactive); in the assay on SK-OV-3 ovarian, 89% (inactive); in the assay with IGROV1 ovarian, 75% (inactive). In addition, the growth was 46.1% (inactive) in the assay with OVCAR-3 ovarian, 73.3% (inactive) with HS 578T breast and 38.6% (inactive) in the assay on NCI/ADR-RES ovarian.
In the case of `CO[C@H](C(=O)[C@@H](O)[C@@H](C)O)[C@@H]1Cc2cc3cc(OC4CC(OC5CC(O)C(O)C(C)O5)C(O)C(C)O4)c(C)c(O)c3c(O)c2C(=O)[C@H]1OC1CC(OC2CC(OC3CC(C)(O)C(O)C(C)O3)C(O)C(C)O2)C(O)C(C)O1` (stereo not given in full), the growth is 10.5% (inactive) with SR leukemia; -14.5% (active) in the assay with RPMI-8226 leukemia; -54.9% (active) in the assay with OVCAR-5 ovarian; 8.23% (active) with OVCAR-4 ovarian; 35.3% (inactive) with SK-OV-3 ovarian; -21% (active) in the assay with IGROV1 ovarian. In addition, the growth was 3.02% (active) in the assay on OVCAR-3 ovarian and 44.4% (inactive) in the assay on NCI/ADR-RES ovarian.
As for `CS(=O)(=O)OC1CC(n2ccc(=O)[nH]c2=O)OC1COC(c1ccccc1)(c1ccccc1)c1ccccc1` (stereo not given), the growth in the assay with SR leukemia is 78% (inactive); with RPMI-8226 leukemia, 101% (inactive); with OVCAR-8 ovarian it was 104% (inactive); in the assay with OVCAR-5 ovarian, 98% (inactive); in the assay on OVCAR-4 ovarian it was 106% (inactive); in the assay on SK-OV-3 ovarian, 106% (inactive). The growth with IGROV1 ovarian was 92% (inactive); with HS 578T breast, 112% (inactive); with NCI/ADR-RES ovarian, 113% (inactive).
As for `NC(=O)SCC(=O)NNc1ccccc1`, the growth in the assay with SR leukemia is 111% (inactive); in the assay on RPMI-8226 leukemia, 105% (inactive); with OVCAR-8 ovarian it was 93.8% (inactive); in the assay with OVCAR-4 ovarian, 104% (inactive); with SK-OV-3 ovarian, 100% (inactive); in the assay with IGROV1 ovarian, 103% (inactive). Moreover, the growth in the assay on OVCAR-3 ovarian is 107% (inactive); in the assay with HS 578T breast, 100% (inactive); with NCI/ADR-RES ovarian, 95.5% (inactive).
On to `OCC1OC(n2cnc3c(=S)nc[nH]c32)C(O)C1O` (stereo not given), for which the growth with SR leukemia was 112% (inactive) and 37.9% (inactive); in the assay on RPMI-8226 leukemia, 108% (inactive) and 31.6% (inactive); with OVCAR-8 ovarian, 47.3% (inactive); with OVCAR-5 ovarian, 57% (inactive) and 85.1% (inactive); with OVCAR-4 ovarian, 91.5% (inactive) and 46.9% (inactive); in the assay on SK-OV-3 ovarian it was 113% (inactive). For the same molecule, the growth with IGROV1 ovarian was 85.4% (inactive); with HS 578T breast it was 89.5% (inactive) and 62.7% (inactive); in the assay with NCI/ADR-RES ovarian, 102% (inactive) and 46.5% (inactive).
As to `CCCCCCCCCCCCSC(=NC)NC`, the growth in the assay on SR leukemia is -4.45% (active) and -23.7% (active); in the assay on RPMI-8226 leukemia it was -6.03% (active) and 23.3% (inactive); with OVCAR-8 ovarian, 62.1% (inactive) and 82% (inactive); in the assay with OVCAR-5 ovarian, 57.5% (inactive) and 84.1% (inactive); with OVCAR-4 ovarian, 31.3% (inactive) and 71.2% (inactive); in the assay on SK-OV-3 ovarian, 51% (inactive) and 79.1% (inactive). The growth in the assay on IGROV1 ovarian is 20.3% (inactive) and 66.7% (inactive); in the assay on HS 578T breast, 81.4% (inactive) and 93.2% (inactive); in the assay on NCI/ADR-RES ovarian, 47.4% (inactive) and 69.1% (inactive).
On to `N=S(c1ccccc1[N+](=O)[O-])c1ccccc1[N+](=O)[O-]`, for which the growth was 72.8% (inactive) with RPMI-8226 leukemia; 96.8% (inactive) in the assay on OVCAR-8 ovarian; 69.6% (inactive) with OVCAR-5 ovarian; 38.4% (inactive) with OVCAR-4 ovarian; 87.2% (inactive) with SK-OV-3 ovarian; 53.9% (inactive) in the assay on IGROV1 ovarian. In addition, the growth in the assay with HS 578T breast is 96.7% (inactive); with NCI/ADR-RES ovarian, 90.4% (inactive).
For `CSC1SCC2C(=O)N(C)C(C(C)C)C(=O)OCC(NC(=O)c3cnc4ccccc4n3)C(=O)NC(C)C(=O)N(C)C1C(=O)N(C)C(C(C)C)C(=O)OCC(NC(=O)c1cnc3ccccc3n1)C(=O)NC(C)C(=O)N2C` (stereo not given), the growth is -37.7% (active) with SR leukemia; -30% (active) in the assay on RPMI-8226 leukemia; 2.94% (active) in the assay with OVCAR-5 ovarian; 1.22% (active) in the assay with OVCAR-4 ovarian; 15.5% (inactive) in the assay with SK-OV-3 ovarian; 0.149% (active) in the assay with IGROV1 ovarian. Further, the growth is -60.8% (active) with HS 578T breast and 7.62% (active) in the assay with NCI/ADR-RES ovarian.
Regarding `OCC(O)C(O)C(O)C(/C=N/Nc1ccccc1)=N/Nc1ccccc1` (stereo not given), the growth is 58.8% (inactive) in the assay with SR leukemia; 92.2% (inactive) with RPMI-8226 leukemia; 92.6% (inactive) in the assay on OVCAR-8 ovarian; 82.3% (inactive) in the assay with OVCAR-5 ovarian; 93.1% (inactive) in the assay on OVCAR-4 ovarian; 99.5% (inactive) in the assay on SK-OV-3 ovarian. In addition, the growth was 83.4% (inactive) in the assay on IGROV1 ovarian, 79.7% (inactive) with HS 578T breast and 79.8% (inactive) in the assay with NCI/ADR-RES ovarian.
As to `COC(=O)C1=COC(C)C2C[n+]3ccc4c([nH]c5ccccc54)c3CC12` (stereo not given), the growth with SR leukemia was 104% (inactive) and 99.4% (inactive); in the assay with RPMI-8226 leukemia, 93.9% (inactive) and 95.8% (inactive); in the assay on OVCAR-8 ovarian, 107% (inactive) and 89.8% (inactive); in the assay with OVCAR-5 ovarian, 105% (inactive) and 94.7% (inactive); in the assay with OVCAR-4 ovarian, 100% (inactive) and 108% (inactive); in the assay on SK-OV-3 ovarian, 114% (inactive) and 83.8% (inactive). The growth was 103% (inactive) and 82.5% (inactive) in the assay on IGROV1 ovarian; 111% (inactive) and 79.6% (inactive) in the assay on HS 578T breast; 108% (inactive) and 102% (inactive) in the assay on NCI/ADR-RES ovarian.
For the molecule `CCN1/C(=C/C=C/C=C/c2sc3ccccc3[n+]2CC)Sc2ccccc21`, the growth in the assay on RPMI-8226 leukemia was -21.4% (active); in the assay with OVCAR-8 ovarian, -65.6% (active); in the assay on OVCAR-5 ovarian it was 7.61% (active); in the assay on OVCAR-4 ovarian, -42% (active); in the assay on SK-OV-3 ovarian it was -73.1% (active); in the assay on IGROV1 ovarian it was -62.9% (active). In addition, the figures for the growth with HS 578T breast and in the assay with NCI/ADR-RES ovarian were 26.2% (inactive) and 55.9% (inactive), respectively.
For `COc1ccc(CC(=O)c2ccc(O)cc2O)cc1`, the growth is 92.8% (inactive) with OVCAR-8 ovarian; 105% (inactive) in the assay with OVCAR-5 ovarian; 99.2% (inactive) with OVCAR-4 ovarian; 163% (inactive) in the assay on SK-OV-3 ovarian; 122% (inactive) in the assay with IGROV1 ovarian; 108% (inactive) in the assay on HS 578T breast. For the same molecule, the growth in the assay with NCI/ADR-RES ovarian was 105% (inactive).
